This is a sample that favours compounds with a hit; in the whole collection about 4.1% have one here.
tim10-1 inh – inhibits growth of tim10-1 mutant yeast; inhibition, % at 20 µM; 2.2% of 330,000 active; S. cerevisiae tim10-1 ts strain growth, BacTiter-Glo, 24 h;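 active = inhibition of at least 40%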;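 also: mutant grown at 25 °C; 0% = DMSO wells with yeast and 100% = wells holding no yeast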
NLRP3 yeast inh – inhibitors of NALP3 inflammasome in yeast; Yeast reconstituted NLRP3/ASC/caspase-1, beta-gal luminescence, 24 h; inhibition, % at 10 µM; 0.39% of 330,000 active; AID 2825;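 active = inhibition of 50% or more; inactive = inhibition below 50%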;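 also: plate controls were induced DMSO wells for no effect and uninduced yeast grown without galactose for full effect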
TIM10 inh – TIM10 yeast growth inhibition; 1.4% of 330,000 active; AID 463195; S. cerevisiae TIM10 strain growth, BacTiter-Glo luminescence, 24 h; inhibition, % at 10 µM;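 active = inhibition of 40% or more at the single tested concentration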;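 also: wild-type TIM10 isogenic control strain grown at permissive 25 °C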
NALP1 inh – blocks the NALP1 inflammasome reconstituted in yeast. S. cerevisiae NALP1/ASC/caspase-1 growth, X-gal OD620, 72 h. inhibition, % at 10 µM. 0.61% of 280,000 active; in the data active = inhibition mostly above about 24%, no sharp cut-off; inactive = mostly below about 32%
tim23-1 inh – tim23-1 yeast growth inhibition | inhibition, % at 20 µM | S. cerevisiae tim23-1 growth, BacTiter-Glo luminescence, 24 h | AID 463212 | 1.3% of 330,000 active;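 active = growth inhibition of the mutant yeast at or above 50%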;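 also: temperature-sensitive mutant grown at 25 °C; plate controls were DMSO-treated mutant yeast for no effect and medium wells lacking yeast for full effect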
NALP3 yeast conf – confirmation of NALP3 inhibitors in yeast; shares compounds with NLRP3 yeast inh; yeast expressing human NALP3, luminescence; inhibition, % at 10 µM; 81% of 1,300 active; AID 435006; in the data active = inhibition above about 48%
Casp1-ASC yeast – counter-screen for NALP3 inhibitors: yeast caspase-1-ASC | shares compounds with NLRP3 yeast inh | yeast expressing Caspase-1-ASC, luminescence counter screen | inhibition, % at 10 µM | 66% of 1,000 active | AID 488784
NALP3 retest – yeast NALP3 inhibition, confirmed on retest; shares compounds with NLRP3 yeast inh; AID 488794; yeast expressing human NALP3, luminescence read-out; inhibition, % at 10 µM; 53% of 1,000 active
tim10-1 conf – confirmation of tim10-1 mutant yeast growth inhibitors; shares compounds with tim10-1 inh; inhibition, % at 20 µM; S. cerevisiae tim10-1 ts strain growth, BacTiter-Glo, 24 h; 56% of 7,400 active; AID 463213;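 active = inhibition of yeast growth at or above a set limit in either of two repeat tests at 20 µM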;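 also: tim10-1 mutant grown at permissive 25 °C to find synthetic lethal compounds; 0% = DMSO yeast wells and 100% = medium wells without yeast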
tim10 confirm – TIM10 yeast growth inhibition, confirmed | shares compounds with TIM10 inh | S. cerevisiae tim10 strain growth, BacTiter-Glo luminescence, 24 h | inhibition, % at 10 µM | 63% of 4,600 active;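 active = inhibition of yeast growth at or above a set limit in either of two replicates at 10 µM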;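 also: this counterscreen used the strain with wild-type TIM10; 0% = yeast with DMSO and 100% = medium wells lacking yeast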
tim23-1 conf – confirmation of tim23-1 mutant yeast growth inhibitors. S. cerevisiae tim23-1 growth, BacTiter-Glo luminescence, 24 h. shares compounds with tim23-1 inh. 83% of 4,400 active. inhibition, % at 20 µM. AID 463218;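 active = inhibition above about 39% in either of two replicate wells at 20 µM, limit read from the data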;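 also: temperature-sensitive tim23-1 mutant grown at 25 °C; 0% = DMSO wells with yeast and 100% = medium wells without yeast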
An asterisk follows results filed as active. Rule as the data show it, unless noted: active = inhibition above about 50%; inactive = the rest.

What do the screens show for `COc1ccc(C(=O)/C=C2/C(=O)Nc3ccccc32)c(OC)c1`?
tim10-1 inh: 50*; NLRP3 yeast inh: 69*; TIM10 inh: 68*; NALP1 inh: -50; tim23-1 inh: 70*; NALP3 yeast conf: 82*; Casp1-ASC yeast: 76*; NALP3 retest: 80*; tim10-1 conf: 59*; tim10 confirm: 67*; tim23-1 conf: -23

Results for Nc1nc2sc3c(c2c(=O)s1)CCCC3 ?
tim10-1 inh: 54*; NLRP3 yeast inh: 71*; TIM10 inh: 44*; NALP1 inh: 3; tim23-1 inh: 73*; NALP3 yeast conf: 83*; Casp1-ASC yeast: 70*; NALP3 retest: 80*; tim10-1 conf: 25; tim10 confirm: 33*; tim23-1 conf: 52*

How did CCc1ccc(NC(=S)N(Cc2ccc(Cl)cc2)Cc2ccc(C(=O)O)cc2)cc1 do in these assays?
tim10-1 inh: 8; NLRP3 yeast inh: 15; TIM10 inh: 6; NALP1 inh: 1; tim23-1 inh: 37

Results for Cc1ccc(C(=O)Nc2scc(-c3ccccc3)c2C(=O)O)cc1 ?
tim10-1 inh: 85*; NLRP3 yeast inh: 79*; TIM10 inh: 82*; tim23-1 inh: 86*; NALP3 yeast conf: 78*; Casp1-ASC yeast: 86*; NALP3 retest: 82*; tim10-1 conf: 83*; tim10 confirm: 91*; tim23-1 conf: 87*

What do the screens show for `O=C1Nc2ccccc2/C1=C/c1ccccc1Cl`?
tim10-1 inh: 36; NLRP3 yeast inh: 55*; TIM10 inh: 32; NALP1 inh: 12; tim23-1 inh: 53*; NALP3 yeast conf: 69*; Casp1-ASC yeast: 49; NALP3 retest: 43; tim23-1 conf: 46*

Results for O=C(CC(=O)c1c(F)cccc1Cl)c1ccccc1O ?
tim10-1 inh: 52*; NLRP3 yeast inh: 51*; TIM10 inh: 8; NALP1 inh: 21; tim23-1 inh: 63*; NALP3 yeast conf: 70*; Casp1-ASC yeast: 61*; NALP3 retest: 48; tim10-1 conf: 14; tim23-1 conf: 64*

How did COc1cccc(NC(=O)c2ccccc2Oc2ccccc2)c1 do in these assays?
tim10-1 inh: 10; NLRP3 yeast inh: -2; TIM10 inh: 12; NALP1 inh: 15; tim23-1 inh: 26

Results for O=[N+]([O-])c1ccc(O)c2ncccc12 ?
tim10-1 inh: 20; NLRP3 yeast inh: 83*; TIM10 inh: -1; NALP1 inh: 158*; tim23-1 inh: 62*; NALP3 yeast conf: 92*; Casp1-ASC yeast: 99*; NALP3 retest: 98*; tim23-1 conf: 35

Results for c1ccc(-c2cc3cc4c(cc3cn2)OCO4)cc1 ?
tim10-1 inh: -32; NLRP3 yeast inh: 55*; TIM10 inh: -17; tim23-1 inh: 62*; NALP3 yeast conf: 58*; Casp1-ASC yeast: 71*; NALP3 retest: 67*; tim23-1 conf: 50*

What do the screens show for `O[C@@H]1[C@@H](O)C=C2CCN3Cc4cc5c(cc4[C@H]1C23)OCO5` (stereo not given in full)?
tim10-1 inh: 88*; NLRP3 yeast inh: 64*; TIM10 inh: 90*; tim23-1 inh: 76*; NALP3 yeast conf: 79*; Casp1-ASC yeast: 60*; NALP3 retest: 58*; tim10-1 conf: 84*; tim10 confirm: 89*; tim23-1 conf: 77*

Results for Nc1c(Cl)cc(C2=NCCn3nc4cc(C(F)(F)F)ccc4c32)cc1Cl ?
tim10-1 inh: 5; NLRP3 yeast inh: 17; TIM10 inh: 2; tim23-1 inh: 22

What do the screens show for `Cn1c2ccccc2c(=O)c2c(=O)n(C3CCCCC3)c(-c3cccs3)nc21`?
tim10-1 inh: 43*; NLRP3 yeast inh: 58*; TIM10 inh: 34; NALP1 inh: 10; tim23-1 inh: 61*; NALP3 yeast conf: 71*; Casp1-ASC yeast: 55*; NALP3 retest: 52*; tim10-1 conf: 36*; tim23-1 conf: 69*

What do the screens show for `NS(=O)(=O)c1cccc(NC(=O)CSc2nnc(-c3ccccc3F)n2C2CC2)c1`?
tim10-1 inh: -12; NLRP3 yeast inh: 5; TIM10 inh: -5; NALP1 inh: 4; tim23-1 inh: 15

How did Cc1cc(C)n2nc(C(=O)N/N=C/c3ccco3)nc2n1 do in these assays?
tim10-1 inh: -5; NLRP3 yeast inh: 3; TIM10 inh: -4; NALP1 inh: 2; tim23-1 inh: 22

How did Cc1cccc(NC(=S)N2CCN(C(=O)c3ccco3)CC2)c1 do in these assays?
tim10-1 inh: 7; NLRP3 yeast inh: 19; TIM10 inh: 10; NALP1 inh: 15; tim23-1 inh: -1

Results for COc1cc(Cl)ccc1NC(=S)N(CCN1CCOCC1)C1CCN(C(C)=O)CC1 ?
tim10-1 inh: 8; NLRP3 yeast inh: 6; TIM10 inh: -2; NALP1 inh: -5; tim23-1 inh: 21

What do the screens show for `CC(NC(=O)CSc1nc2ccc(N)cc2s1)c1ccccc1` (stereo not given)?
tim10-1 inh: -141; NLRP3 yeast inh: 19; TIM10 inh: -44; NALP1 inh: 2; tim23-1 inh: -38

Results for CCOC(=O)C1CCN(C(=O)c2cccc(N3C(=O)NC4CC3(C)Oc3ccc(C)cc34)c2)CC1 (stereo not given) ?
tim10-1 inh: 14; NLRP3 yeast inh: 2; TIM10 inh: 5; NALP1 inh: 9; tim23-1 inh: 11

What do the screens show for `CCC(=O)N1CCN(c2cc(N3CCCC3)c(F)cc2[N+](=O)[O-])CC1`?
tim10-1 inh: 7; NLRP3 yeast inh: 31; TIM10 inh: 12; tim23-1 inh: 15

What do the screens show for `CN(C(=O)c1ccc(OC2CCN(CCc3ccccc3)CC2)cc1)C1CCCCC1`?
tim10-1 inh: -20; NLRP3 yeast inh: 15; TIM10 inh: 20; NALP1 inh: 12; tim23-1 inh: 15

Results for CCCCCCCCCCCCCCCC[n+]1cccc(C(=O)N(CC)CC)c1 ?
tim10-1 inh: 96*; NLRP3 yeast inh: 63*; TIM10 inh: 25; NALP1 inh: 71*; tim23-1 inh: 60*; NALP3 yeast conf: 73*; Casp1-ASC yeast: 72*; NALP3 retest: 68*; tim10-1 conf: 94*; tim23-1 conf: 79*

How did Cn1nc(-c2ccc(Cl)cc2)nc2c(=O)n(C)c(=O)nc1-2 do in these assays?
tim10-1 inh: 93*; NLRP3 yeast inh: 96*; TIM10 inh: 95*; NALP1 inh: 48*; tim23-1 inh: 77*; NALP3 yeast conf: 99*; Casp1-ASC yeast: 99*; NALP3 retest: 99*; tim10-1 conf: 92*; tim10 confirm: 99*; tim23-1 conf: 80*

Screens deposited in PubChem BioAssay by Sanford-Burnham Center for Chemical Genomics.
